Laboratory results published in PubChem BioAssay (EPA / NIEHS).
Active and inactive are the calls of the source. How the source made its calls: active means hit-call score of the fitted dose curve at least 0.9, where 1 is the maximum; inactive means score below 0.9.

The compounds below were run on JUN Transcription Factor, JUN (gene 3725) (assay: LTEA_HepaRG_JUN: Life Technologies and Expression Analysis (LTEA) Assay for JUN Transcription Factor using HepaRG (AID 2283513)). Conditions: mRNA level, 48 h; actives raise or lower the signal.
Description: LTEA_HepaRG is a cell based, multiplexed-readout assay that uses HepaRG, a human liver cell line, with measurements taken at 48 hours after chemical dosing on a 96-well plate.LTEA_HepaRG_JUN is one of 102 assay component(s) measured in the LTEA HepaRG cell culture assay. It is a marker of Cell proliferation, survival, death.Data from the assay component LTEA_HepaRG_JUN was analyzed into 1 endpoint. This assay endpoint, LTEA_HepaRG_JUN, was analyzed with bidirectional fitting relative to DMSO as the negative control and baseline of activity. Using a type of inducible reporter, measures of mRNA induction for gain or loss-of-signal activity can be used to understand regulation of transcription factor activity. To generalize the intended target to other relatable targets, this assay endpoint is annotated to the dna binding intended target family, where the subfamily is basic leucine zipper.
A total of 1060 chemcials from the ToxCast library were tested in eight-point concentration-response experiments. Cell culture and cytotoxicity assays were conducted at Thermo Fisher Scientific's Custom Services facility (Madison, WI). A single lot of human HepaRG cells (Thermo Fisher Scientific, Frederick, MD) was used for the cell culture experiments. 96-well format collagen type I coated plates of human HepaRG cells were prepared using established methods. Briefly, cryopreserved HepaRG cells were thawed, plated at a density of approximately 100,000 cells/well in HepaRG Thaw, Plate, and General Purpose media (HPRG770, Thermo Fisher Scientific), and incubated for 48 hours. 0.5% DMSO was selected as vehicle control to balance the requisite need of DMSO in HepaRG cultures to maintain differentiation (for example, baseline metabolism, proportions of hepatocytes vs. cholangiocytes), while enabling further hepatic receptor pathway activation (for example, PXR and CAR) in response to chemical exposure. 48 hours after plating, the culture medium was replaced with HepaRG Serum-Free Incudtion Media. Cells were exposed to each test chemical in duplicate and maintained in CO2 incubators for another 48 hours. Chemical plates were thawed to room temperature and 200x concentrations of treatment groups were prepared. 8-point conentration-reponse curves were made with the highest exposure at 100 uM, followed by half-log dilutions, all in 0.5% DMSO. Each test plate contained variouse controls, induction positive controls (1mM phenobarbital), cytotoxicity positive controls ([…] aflatoxin B1), vehicle controls (0.5% DMSO), and total lysis controls (0.5% DMSO). Cell morphology images were taken using an Essen IncuCyte FLR automated microscope, with six 96-well plates imaged in about 24 minutes. Images were captured and exported and JPEG files. Spent culture media was transfered to black-well plates for the LDH assay, and remaining media was sorted at -80 C for later use. Cells were treated with RLT buffer and frozen until shipped for gene expression analysis. Total RNA was isolated from the cell suspension in 75 uL of Buffer RLT (Qiagen, Germantown, MD 20874) by Quintiles/Expression Analysis (Durham, NC) using a custom isolation procedure. Total RNA from each plate well was transferred to a preamplification plate. Fluidigm's 96.96 Dynamic ArrayTM (Fluidigm, Amsterdam, the Netherlands) technology was used for gene expression analyses by quantitative reverse transcription polymerase chain reaction (qRT-PCR, performed by Quintiles/Expression Analysis, Durham, NC)89. Standard TaqManTM Assays (Applied Biosystems/ThermoFisher Scientific, Foster City, CA) were used to assess the expression of 93 genes selected based on their selectivity and sensitivity to important hepatic receptors known to be modulated by environmental chemicals; importance in human hepatocyte functionality; and hepatotoxicity. […]
With `CCC(C)c1ccc(O)cc1` (stereo not given) the outcome was “inactive”.
With `CC(C)(O)c1cnn2c(-c3ccc(F)c(-c4c(F)cccc4C#N)c3)cnc2n1` the outcome was “inactive”.
In the case of `C=CCc1ccc2c(c1)OCO2`, the outcome is reported as “inactive”.
For `CCN(CC)N=O`, the outcome was “inactive”.
With `Clc1ccc(Cl)c(Cl)c1` the outcome was “inactive”.
`O=C(N[C@H](c1ccccc1)[C@@H]1CN2CCC1CC2)c1c(Cl)ccc(C(F)(F)F)c1Cl` was tested, and the AC50 was 82.4 µM (active).
With `CC(C)(C)OOC(=O)c1ccccc1` the outcome was “inactive”.
With `[Cl-].[Cl-].[Hg+2]` the outcome was “inactive”.
With `[O-][Cl+]O` the outcome was “inactive”.
`O=[N+]([O-])c1ccc(Oc2ccc(Cl)cc2Cl)cc1` was tested, and the outcome was “inactive”.
For `Oc1ccc2ccc3cccc4ccc1c2c34`, the outcome was “inactive”.
In the case of `OCCOCCO`, the outcome is reported as “inactive”.
With `[As]#[In]` the outcome was “inactive”.
In the case of `CCN(CC)CCO`, the outcome is reported as “inactive”.
`OCCCBr` was tested, and the outcome was “inactive”.
In the case of `CC(C)COC(=O)c1ccccc1C(=O)OCC(C)C`, the outcome is reported as “inactive”.
In the case of `Cc1cccc(N)c1N`, the outcome is reported as “inactive”.
`CC(O)CCO` (stereo not given) was tested, and the outcome was “inactive”.
With `COC(=O)c1ccccc1N` the outcome was “inactive”.
In the case of `CN(C)C(=O)Nc1ccc(Cl)cc1`, the outcome is reported as “inactive”.
For `Cn1cc(-c2ccccc2)c(=O)c(-c2cccc(C(F)(F)F)c2)c1`, the outcome was “inactive”.
With `Nc1ccc(Oc2ccc(N)cc2)cc1` the outcome was “inactive”.
With `CCOc1cccc(C2(N3CCN(c4ccccc4)CC3)CCC(C)CC2)c1` (stereo not given) the outcome was “inactive”.
For `COC(=O)Nc1nc2ccccc2[nH]1`, the outcome was “inactive”.
In the case of `CCNS(=O)(=O)C(F)(F)C(F)(F)C(F)(F)C(F)(F)C(F)(F)C(F)(F)C(F)(F)C(F)(F)F`, the outcome is reported as “inactive”.
`Clc1ccc(C(c2ccc(Cl)cc2)C(Cl)Cl)cc1` was tested, and the outcome was “inactive”.
`Clc1ccccc1Cl` was tested, and the outcome was “inactive”.
In the case of `O=C(Nc1ccccc1)c1ccccc1I`, the outcome is reported as “inactive”.
In the case of `O=Cc1ccco1`, the outcome is reported as “inactive”.
With `Cc1cc(N=Nc2ccccc2C)ccc1N` the outcome was “inactive”.
With `Cc1ccc(N=C=O)cc1N=C=O` the outcome was “inactive”.
`ClCCOCCCl` was tested, and the outcome was “inactive”.
`CCCCCCCCCCCCCN1CC(C)OC(C)C1` (stereo not given) was tested, and the outcome was “inactive”.
For `O=C(O)C1C2CCC(O2)C1C(=O)O` (stereo not given), the AC50 was 24.7 µM (active).
In the case of `Brc1ccc(Oc2ccccc2)cc1`, the outcome is reported as “inactive”.
For `Cc1ccc(N)cc1`, the outcome was “inactive”.
With `c1ccc(C2CO2)cc1` (stereo not given) the outcome was “inactive”.
In the case of `C[N+](C)(C)CC1CO1` (stereo not given), the outcome is reported as “inactive”.
For `COc1cc(C=O)cc2c1[C@H](COC(N)=O)[C@]1(OC(C)=O)ON2C[C@H]2[C@@H]1N2C(C)=O`, the AC50 was 5 µM (active).
For `Nc1ccc(Cc2ccc(N)cc2)cc1`, the outcome was “inactive”.
